Only a selection was taken, and hits are over-represented in it overall.
Pf Dd2 inh: blocks in vitro growth of P. falciparum Dd2 | P. falciparum Dd2 growth, SYBR Green, 72 h | Potency, µM (highest dose often 28.9 µM), usual class: inhibitors | 120,000 compounds, 4.3% hits | AID 1347417; active = well fitted inhibition curve with a large enough effect; note: nearly all actives have a fitted effect of over 65% in size
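Readout: SYBR Green fluorescence, 485 nm excitation, 535 nm emission, after ~16 h lysis at 37C. Before that, Dd2-infected red cells (2.5% hematocrit) grew 72 h with compound, 29 uM top final concentration.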
Numbers stand for hits.

Results for CCn1cc(C(=O)N2CCCCCCNC(=O)CC2)cn1 ?
Pf Dd2 inh: inactive

What do the screens show for `O=S(=O)(Nc1nc2n(n1)C(c1ccc(F)cc1)C=C(c1ccc(Cl)cc1)N2)c1ccccc1` (configuration not stated)?
Pf Dd2 inh: inactive

Results for CN1C(=O)C(CC(=O)Nc2cccnc2)=C2CCCCC21 (configuration not stated) ?
Pf Dd2 inh: inactive

Results for O=C1NC2(CCN(C(=O)c3ccc4c(c3)OCO4)C2)Oc2ccccc21 (configuration not stated) ?
Pf Dd2 inh: inactive

How did Cc1ccc(S(=O)(=O)N(CC(O)Cn2c3ccccc3c3ccccc32)c2cccc(C(N)=O)c2)cc1 (configuration not stated) do in these assays?
Pf Dd2 inh: 10µM

What do the screens show for `Cc1ccc(Cl)cc1Nc1nn2c(=O)c3ccc(C(=O)Nc4ccc(F)cc4)cc3nc2s1`?
Pf Dd2 inh: inactive

Results for CCc1ccc(OCCCSc2nc(-c3ccc(C(C)(C)C)cc3)nc3cc(=O)[nH]n23)cc1 ?
Pf Dd2 inh: 11µM

Results for Cc1ccc(NC(=O)N2CCC3(CC2)Oc2ccccc2C(=O)N3Cc2ccc(F)cc2)cc1 ?
Pf Dd2 inh: 11µM

How did O=C(c1cccc(F)c1)N1CCN2C(=O)N(C3CCCCC3)C(=O)[C@@H]2C1 do in these assays?
Pf Dd2 inh: inactive

Results for COc1ccc(-c2noc([C@@H]3C[C@H](NCc4ccc(F)cc4)CN3C)n2)cc1 ?
Pf Dd2 inh: inactive

What do the screens show for `CNC(=O)C1(NC(=O)c2ccc(CCC(C)(C)O)cc2)CCCCC1`?
Pf Dd2 inh: inactive

How did Cn1nccc1C(=O)NCc1ccc2c(c1)CCN2C(=O)c1ccc(F)cc1 do in these assays?
Pf Dd2 inh: inactive

What do the screens show for `COc1ccc(CC(=O)N2CCn3c(nnc3-c3ccc(OC)cc3)C2)cc1`?
Pf Dd2 inh: inactive

What do the screens show for `COC(=O)[C@]1(C)N[C@H](c2cccnc2N2CCOCC2)[C@@H]2C(=O)N(C)C(=O)[C@@H]21`?
Pf Dd2 inh: inactive

Results for CC(=O)N1CCC(C(=O)NCCc2ncc(C)n2C2CCC2)CC1 ?
Pf Dd2 inh: inactive

Results for CN(C)C1(Cc2cc(COc3ccccc3)on2)COC1 ?
Pf Dd2 inh: inactive

What do the screens show for `Cn1cc(-c2cnc3[nH]cc(CC(=O)NCc4ccncc4)c3c2)cn1`?
Pf Dd2 inh: 4µM

Results for Cc1ccc(C)c(N2CCN(CCCNc3ncnc4onc(-c5ccc(Cl)cc5)c34)CC2)c1 ?
Pf Dd2 inh: inactive

How did CN1c2cc(C(=O)NCc3cccs3)ccc2C(=O)N2CCCC21 (configuration not stated) do in these assays?
Pf Dd2 inh: inactive

What do the screens show for `CCCNC(=O)N1CCc2nc(N3CCN(C)CC3)sc2C1`?
Pf Dd2 inh: inactive

Results for COCCn1ncc(N2CCC(NC(=O)CC3CCCC3)CC2)cc1=O ?
Pf Dd2 inh: inactive

What do the screens show for `CN(C(=O)CN1C(=O)NC2(CCS(=O)(=O)CC2)C1=O)c1ccccc1`?
Pf Dd2 inh: inactive

What do the screens show for `COc1ccc(CNC(=O)c2cc3c(s2)CCN(C(C)=O)C3)cc1`?
Pf Dd2 inh: inactive

Results for COc1ccc(C(C)NC(=O)c2nnn3cc(C)[nH]c(=O)c23)cc1 (configuration not stated) ?
Pf Dd2 inh: inactive

What do the screens show for `COc1ccc(CCNC(=O)CCCn2c(=O)c3ccccc3n(CC(=O)Nc3c(C)cc(C)cc3C)c2=O)cc1OC`?
Pf Dd2 inh: inactive

What do the screens show for `Cc1cc(C)cc(NS(=O)(=O)c2ccc3[nH]cc(C(=O)NCCc4ccccc4)c(=O)c3c2)c1`?
Pf Dd2 inh: inactive

Results for O=C(Nc1ccc(O)c(-c2nc3ccccc3o2)c1)c1sc2ccccc2c1Cl ?
Pf Dd2 inh: inactive

How did N#Cc1cccc(CN2CCC(c3nc4ccc(F)cc4c(=O)[nH]3)CC2)c1 do in these assays?
Pf Dd2 inh: inactive

How did CC1CCCCN1Cc1c(O)ccc2c(=O)c(-c3ccc(Cl)cc3)c(C(F)(F)F)oc12 (configuration not stated) do in these assays?
Pf Dd2 inh: 10µM

How did CC(=O)N1C[C@@H]2OCC(=O)N(C)[C@@H]2C1 do in these assays?
Pf Dd2 inh: inactive

How did O=C(c1ccccc1)N1CCn2c(nn(-c3ccc([N+](=O)[O-])cc3)c2=O)C1 do in these assays?
Pf Dd2 inh: inactive

How did Cc1c(Cl)cccc1NC(c1ccc(F)cc1)c1nnc(-c2ccccc2)o1 (configuration not stated) do in these assays?
Pf Dd2 inh: inactive

How did CCOc1ccccc1NC(=O)c1c(NC(=O)c2ccccc2C)sc2c1CCC(C)C2 (configuration not stated) do in these assays?
Pf Dd2 inh: inactive

How did CC(C)C(NS(=O)(=O)c1cccc2cccnc12)C(=O)Nc1ccc(OC(F)(F)F)cc1 (configuration not stated) do in these assays?
Pf Dd2 inh: 10µM

Results for CC(C(=O)N1CCCC1)N1CCC2(CCC(=O)N(CCO)C2)CC1 (configuration not stated) ?
Pf Dd2 inh: inactive

What do the screens show for `C[S+](=O)([O-])c1ccc(-c2nc(C(=O)NCc3ccc(F)cc3)n3ccccc23)cc1`?
Pf Dd2 inh: 11µM

How did Cc1cn2nc(C(=O)Nc3ccc4c(c3)OCCO4)cc2c(N2CCSCC2)n1 do in these assays?
Pf Dd2 inh: inactive

How did C=CCOc1cccc(-c2nc(C(=O)N(C)Cc3ccccc3)cs2)c1 do in these assays?
Pf Dd2 inh: inactive

What do the screens show for `COc1ccc(-c2ccccc2NC(=O)C2CCCN2C(=O)CC(C)(C)C)cc1` (configuration not stated)?
Pf Dd2 inh: inactive

What do the screens show for `CCOc1ccccc1NC(=O)Cc1csc(COc2cccc(C)c2)n1`?
Pf Dd2 inh: 11µM

What do the screens show for `N#Cc1cccc(N2CCC3(CC(=O)NC3=O)C2)n1` (configuration not stated)?
Pf Dd2 inh: inactive

Results for O=C(NC1CCCCCC1)c1nnn2cc(-c3ccccc3)[nH]c(=O)c12 ?
Pf Dd2 inh: inactive

What do the screens show for `O=C(C1CC1)N1CCc2cc(Br)cc(S(=O)(=O)N3CCN(c4ccccc4)CC3)c21`?
Pf Dd2 inh: inactive

What do the screens show for `Cc1nc(-c2ccc(F)cc2)n(CC(=O)Nc2ccc(C(C)C)cc2)c(=O)c1CCO`?
Pf Dd2 inh: 7.1µM

How did O=C(Nc1ccc(Cl)cc1Cl)c1cnn2c1CN(C(=O)c1ccccc1)CC2 do in these assays?
Pf Dd2 inh: inactive

What do the screens show for `Cc1ccccc1CN1CCC(CNc2ncnc3onc(-c4ccc(Cl)cc4)c23)CC1`?
Pf Dd2 inh: 8.91µM

Results for CC1=C[C@@H](CN2CCC(C(N)=O)CC2)[C@H](C(C)C)C[C@H]1Cc1nnc(-c2ccc(N(C)C)cc2)o1 ?
Pf Dd2 inh: 3.55µM

What do the screens show for `CN(C)[C@@H](Cc1ccccc1)C(=O)N1CCC(N2CCC(O)CC2)CC1`?
Pf Dd2 inh: inactive

How did COc1cccc(OCc2nc3c(n2Cc2ccccc2)C(=O)N(CCOc2ccccc2)CCN3)c1 do in these assays?
Pf Dd2 inh: inactive

How did COCCCNC(=O)C(NC(=O)c1cccc(C)c1)C1CCN(C(=O)c2ccccc2)CC1 (configuration not stated) do in these assays?
Pf Dd2 inh: inactive

What do the screens show for `CCC1=NS(=O)(=O)c2cc(NC(C)=O)ccc2N1CC(C)C`?
Pf Dd2 inh: inactive

Results for Cc1ccc2c(c1)nc1n2[C@@H](CN(Cc2ccc(C(=O)O)cc2)Cc2ccc(C(=O)O)cc2)COC1 ?
Pf Dd2 inh: inactive
